# In PubChem BioAssay:
# Calls of active or inactive are those of the source. Rule as the data show it, unless noted: active = inhibition above about 80%; inactive = the rest.
# Experiments:
# [1] = growth inhibition of RCMB18 medulloblastoma cells, cell-based, cisplatin and BGB IC40 combos (AID 1671462); conditions: stronger effect = higher value;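 also: cells exposed to compound for four days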
# [2] = growth inhibition of CRL1545 osteosarcoma cells, cell-based, cisplatin and BGB IC20 combos (AID 1671464); conditions: stronger effect = higher value;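 also: cells exposed to compound for 96 hours before readout; 0% = vehicle DMSO and 100% = high DMSO killing control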
# [3] = LFS_MB_P medulloblastoma growth inhibition, cell-based, chromothripsis tumors, cisplatin or BGB combos (AID 1671449); conditions: LFS_MB_P medulloblastoma cells;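 also: cells exposed for 96 hours; 0% = vehicle DMSO and 100% = killing by high DMSO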
# [4] = HDN33 neuroblastoma growth inhibition, cell-based, chromothripsis tumors, cisplatin or BGB combos (AID 1671450); conditions: HDN33 neuroblastoma cells, stronger effect = higher value;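 also: cells exposed to compound for four days; 0% = vehicle DMSO and 100% = cell killing by high DMSO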
# [5] = ICB984 medulloblastoma cell growth inhibition, synergistic combos for chromothripsis tumors, cisplatin or BGB combos (AID 1671451; call rule not given here;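 also: cells exposed for 96 hours before readout; 0% = vehicle DMSO and 100% = killing by high DMSO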); conditions: ICB984 medulloblastoma cells, drug combinations, stronger effect = higher value
# [6] = LFS_MB_1R medulloblastoma cell growth inhibition, synergistic combos for chromothripsis tumors, cisplatin or BGB combos (AID 1671452); conditions: LFS_MB_1R medulloblastoma cells, stronger effect = higher value;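 also: cells exposed for 96 hours before readout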
# [7] = HTB85 osteosarcoma cell growth inhibition, synergistic combos for chromothripsis tumors, BGB or cisplatin IC20 combos (AID 1671453); conditions: HTB85 osteosarcoma cells, drug combinations, stronger effect = higher value;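 also: cells exposed for 96 hours before readout; 0% = vehicle DMSO and 100% = high DMSO killing control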
# [8] = CRL2098 osteosarcoma cell growth inhibition, synergistic combos for chromothripsis tumors, BGB or cisplatin IC20 combos (AID 1671454); conditions: CRL2098 osteosarcoma cells, drug combinations, stronger effect = higher value;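 also: cells exposed for 96 h before readout; 0% = vehicle DMSO and 100% = killing by high DMSO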
# [9] = HD-MB03 medulloblastoma cell growth inhibition, synergistic combos for chromothripsis tumors, BGB or cisplatin IC20 combos (AID 1671455; in the data active = inhibition above about 83%;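 also: 0% = vehicle DMSO and 100% = high DMSO as cytotoxic control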); conditions: HD-MB03 medulloblastoma cells, stronger effect = higher value
# [10] = UWB1.289 ovarian carcinoma cell growth inhibition, synergistic combos for chromothripsis tumors, BGB or cisplatin combos (AID 1671456); conditions: UWB1.289 ovarian carcinoma cells, stronger effect = higher value;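 also: cells exposed to compound for four days; 0% = vehicle DMSO and 100% = killing by high DMSO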
# [11] = LFS_MB_2R medulloblastoma cell growth inhibition, synergistic combos for chromothripsis tumors, cisplatin combos (AID 1671457); conditions: LFS_MB_2R medulloblastoma cells, stronger effect = higher value;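 also: cells exposed to compound for four days before readout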
# [12] = MDA-MB-436 breast carcinoma cell growth inhibition, synergistic combos for chromothripsis tumors, BGB or cisplatin combos (AID 1671458; call rule not given here;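 also: cells exposed for 96 hours; 0% = vehicle DMSO and 100% = killing by high DMSO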); conditions: MDA-MB-436 breast carcinoma growth inhibition, drug combinations, stronger effect = higher value
# [13] = UWB1.289_BRCA1 ovarian cancer growth, cell-based, BGB or cisplatin combinations (AID 1671459); conditions: UWB1.289 BRCA1 ovarian carcinoma, drug combinations, stronger effect = higher value
# [14] = human astrocyte viability loss, single and combined drugs, cytotoxicity control for chromothriptic childhood tumor combination screen, cell-based, BGB or cisplatin IC20 combos (AID 1671460); conditions: Human astrocytes, drug combinations, stronger effect = higher value;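 also: cells exposed to compounds for 96 hours before viability readout; 0% = vehicle and 100% = killing control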
# [15] = growth inhibition of BT084 medulloblastoma cells, cell-based, ICGC_MB145, cisplatin and BGB IC40 combos (AID 1671461); conditions: drug combinations, stronger effect = higher value;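 also: cells exposed to drugs for 96 hours; 0% = vehicle DMSO and 100% = high DMSO full killing control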
# [16] = measured here: BGB IC40 combination, at 0.05 µM
# [17] = measured here: combination with cisplatin, at 0.5 µM
# [18] = measured here: with BGB IC20 combination, at 0.5 µM
# [19] = measured here: with cisplatin IC20 combination, at 0.5 µM
# [20] = at 0.5 µM, stronger effect = higher value
# [21] = measured here: combination with BGB IC20, at 0.005 µM
# [22] = measured here: combination with BGB IC40, at 0.005 µM
# [23] = measured here: combination with BGB IC40, at 0.05 µM
# [24] = measured here: combination with cisplatin, at 0.5 µM, stronger effect = higher value
# [25] = measured here: combination with cisplatin, at 5 µM, stronger effect = higher value
# [26] = measured here: 5 uM single agent, at 5 µM
# [27] = measured here: combination with cisplatin, at 5 µM
# [28] = measured here: with BGB IC20, at 0.5 µM
# [29] = measured here: with BGB IC20, at 5 µM
# [30] = measured here: with cisplatin IC20, at 0.5 µM
# [31] = measured here: with cisplatin IC20, at 5 µM
# [32] = measured here: combination with BGB at IC20, at 0.5 µM
# [33] = measured here: combination with cisplatin at IC20, at 0.5 µM
# [34] = measured here: combo with BGB at IC20, at 0.5 µM
# [35] = measured here: combo with cisplatin at IC20, at 0.5 µM
# [36] = measured here: inhibition with BGB combination, at 0.05 µM
# [37] = measured here: inhibition with cisplatin combination, at 0.05 µM
# [38] = measured here: BGB combination, at 0.5 µM
# [39] = measured here: BGB combination, at 5 µM
# [40] = measured here: cisplatin combination, at 0.5 µM
# [41] = measured here: cisplatin combination, at 5 µM
# [42] = BGB combination, concentration series, at 5 µM
# [43] = cisplatin combination, concentration series, at 5 µM
# [44] = measured here: combo with BGB IC20, at 0.5 µM
# [45] = measured here: combo with cisplatin IC20, at 0.5 µM
# [46] = cisplatin combination, at 0.5 µM
# [47] = measured here: BGB IC40 combination 0.05 uM, at 0.05 µM
compound,measurement,setting,value
O=C(CCCCCCC(=O)NO)NO,inhibition,[1]; [16],-1.04%
same,inhibition,[1]; [17],-1.18%
same,inhibition,"[1]; single agent, at 5 µM",-14.5%
same,inhibition,[2]; at 0.5 µM,-30.5% (inactive)
same,inhibition,[2]; [18],-55.7%
same,inhibition,[2]; [19],-17.9%
same,inhibition,"[2]; single agent, at 0.05 µM",-50.7%
same,inhibition,"[2]; single agent, at 5 µM",-1.16%
COc1cccc2c1C(=O)c1c(O)c3c(c(O)c1C2=O)CC(O)(C(C)=O)CC3OC1CC(N)C(O)C(C)O1 (centres undefined),inhibition,[3]; [20],-31.5% (inactive)
same,inhibition,[3]; [21],15.7%
same,inhibition,[3]; [22],-20.1%
same,inhibition,[3]; [23],0.2%
same,inhibition,[3]; [24],-39.6%
same,inhibition,[3]; [25],121%
same,inhibition,"[4]; BGB combo, at 5 µM",99.8%
same,inhibition,[4]; at 0.5 µM,99.4% (active)
same,inhibition,"[4]; cisplatin combo, at 5 µM",99.9%
same,inhibition,[4]; [18],98.9%
same,inhibition,[4]; [19],99.7%
same,inhibition,"[4]; single agent, at 5 µM",99.9%
same,inhibition,"[5]; BGB IC20 combo, at 0.005 µM",97.7%
same,inhibition,"[5]; BGB IC40 combo, at 0.005 µM",98%
same,inhibition,"[5]; BGB IC40 combo, at 0.05 µM",102%
same,inhibition,[5]; at 0.5 µM,-13% (inactive)
same,inhibition,"[5]; cisplatin combo, at 0.05 µM",102%
same,inhibition,"[5]; cisplatin combo, at 0.5 µM",-18.7%
same,inhibition,"[5]; cisplatin combo, at 5 µM",7.68%
same,inhibition,[5]; [26],8.05%
same,inhibition,[6]; at 0.5 µM,101% (active)
same,inhibition,[6]; [23],85%
same,inhibition,[6]; [17],101%
same,inhibition,[6]; [27],104%
same,inhibition,[7]; at 0.5 µM,99.2% (active)
same,inhibition,[7]; [28],98.8%
same,inhibition,[7]; [29],99.9%
same,inhibition,[7]; [30],99.3%
same,inhibition,[7]; [31],100%
same,inhibition,"[7]; single agent, at 5 µM",99.9%
same,inhibition,[8]; at 0.5 µM,99.4% (active)
same,inhibition,[8]; [32],98.9%
same,inhibition,[8]; [33],99.6%
same,inhibition,[9]; at 0.5 µM,97.2% (active)
same,inhibition,[9]; [34],95.8%
same,inhibition,[9]; [35],97.5%
same,inhibition,[10]; at 0.5 µM,72.4% (inactive)
same,inhibition,[10]; [36],38.4%
same,inhibition,[10]; [37],35.7%
same,inhibition,[11]; at 0.5 µM,86.9% (active)
same,inhibition,[11]; [17],95.6%
same,inhibition,[11]; [27],112%
same,inhibition,[12]; at 0.5 µM,87.4% (active)
same,inhibition,[12]; [38],85.1%
same,inhibition,[12]; [39],89.2%
same,inhibition,[12]; [40],91.5%
same,inhibition,[12]; [41],95.1%
same,inhibition,[13]; [42],104%
same,inhibition,[13]; at 0.5 µM,80.6% (active)
same,inhibition,[13]; [43],98.3%
same,inhibition,[14]; at 0.5 µM,93.3% (active)
same,inhibition,[14]; [44],88.3%
same,inhibition,[14]; [45],93.9%
same,inhibition,[15]; at 0.5 µM,40.4% (inactive)
same,inhibition,[15]; [46],18.1%
same,inhibition,"[15]; cisplatin combination, at 5 µM",88%
same,inhibition,[15]; [47],-6.7%
same,inhibition,"[15]; single agent, at 5 µM",88.2%
same,inhibition,[1]; at 0.5 µM,79% (inactive)
same,inhibition,"[1]; cisplatin combo, at 5 µM",90.7%
same,inhibition,[1]; [16],13.9%
same,inhibition,[1]; [17],77.7%
same,inhibition,"[1]; single agent, at 5 µM",94.7%
same,inhibition,[2]; at 0.5 µM,99.5% (active)
same,inhibition,[2]; [18],99.1%
same,inhibition,[2]; [19],99.7%
same,inhibition,"[2]; single agent, at 0.05 µM",98.4%
same,inhibition,"[2]; single agent, at 5 µM",100%
Cc1ccc([N+](=O)[O-])cc1S(=O)(=O)N(C)/N=C\c1cnc2ccc(Br)cn12,inhibition,[3]; [20],61.9% (inactive)
same,inhibition,[3]; [21],-13.3%
same,inhibition,[3]; [22],-40.2%
same,inhibition,[3]; [23],-31.8%
same,inhibition,[3]; [24],56.3%
same,inhibition,[3]; [25],118%
same,inhibition,"[4]; BGB combo, at 5 µM",99.2%
same,inhibition,[4]; at 0.5 µM,94.3% (active)
same,inhibition,"[4]; cisplatin combo, at 5 µM",99.5%
same,inhibition,[4]; [18],94%
same,inhibition,[4]; [19],93.5%
same,inhibition,"[4]; single agent, at 5 µM",99.5%
same,inhibition,"[5]; BGB IC20 combo, at 0.005 µM",97.1%
same,inhibition,"[5]; BGB IC40 combo, at 0.005 µM",95.5%
same,inhibition,"[5]; BGB IC40 combo, at 0.05 µM",97.1%
same,inhibition,[5]; at 0.5 µM,-13.8% (inactive)
same,inhibition,"[5]; cisplatin combo, at 0.05 µM",97%
same,inhibition,"[5]; cisplatin combo, at 0.5 µM",-12.8%
same,inhibition,"[5]; cisplatin combo, at 5 µM",-10.7%
same,inhibition,[5]; [26],-35%
same,inhibition,[6]; at 0.5 µM,97.7% (active)
same,inhibition,[6]; [23],22.2%
same,inhibition,[6]; [17],94.2%
same,inhibition,[6]; [27],99.5%
same,inhibition,[7]; at 0.5 µM,95.7% (active)
same,inhibition,[7]; [28],97.6%
same,inhibition,[7]; [29],99.7%
same,inhibition,[7]; [30],99.5%
same,inhibition,[7]; [31],99.8%
same,inhibition,"[7]; single agent, at 5 µM",99.8%
same,inhibition,[8]; at 0.5 µM,94.2% (active)
same,inhibition,[8]; [32],89.1%
same,inhibition,[8]; [33],96.8%
same,inhibition,[9]; at 0.5 µM,92.1% (active)
same,inhibition,[9]; [34],88.3%
same,inhibition,[9]; [35],94.9%
same,inhibition,[10]; at 0.5 µM,64.8% (inactive)
same,inhibition,[10]; [36],-16.8%
same,inhibition,[10]; [37],-30.8%
same,inhibition,[11]; at 0.5 µM,89.4% (active)
same,inhibition,[11]; [17],92.7%
same,inhibition,[11]; [27],91.4%
same,inhibition,[12]; at 0.5 µM,79.4% (inactive)
same,inhibition,[12]; [38],72.5%
same,inhibition,[12]; [39],55.5%
same,inhibition,[12]; [40],86.1%
same,inhibition,[12]; [41],74.6%
same,inhibition,[13]; [42],89.5%
same,inhibition,[13]; at 0.5 µM,74.9% (inactive)
same,inhibition,[13]; [43],96.2%
same,inhibition,[14]; at 0.5 µM,80.6% (active)
same,inhibition,[14]; [44],72.4%
same,inhibition,[14]; [45],82.6%
same,inhibition,[15]; at 0.5 µM,-3% (inactive)
same,inhibition,[15]; [46],-27.5%
same,inhibition,"[15]; cisplatin combination, at 5 µM",-30.7%
same,inhibition,[15]; [47],-4.87%
same,inhibition,"[15]; single agent, at 5 µM",-15.9%
same,inhibition,[1]; at 0.5 µM,67.8% (inactive)
same,inhibition,"[1]; cisplatin combo, at 5 µM",70%
same,inhibition,[1]; [16],19.8%
same,inhibition,[1]; [17],52.5%
same,inhibition,"[1]; single agent, at 5 µM",76%
same,inhibition,[2]; at 0.5 µM,98% (active)
same,inhibition,[2]; [18],98.1%
same,inhibition,[2]; [19],97.9%
same,inhibition,"[2]; single agent, at 0.05 µM",-77.2%
same,inhibition,"[2]; single agent, at 5 µM",100%
